“And” between values parts separate entries of the source, which are not always exact repeats. Equal entries are not always repeated. Inconclusive results are not listed. Entries that show only a call come without a potency. Values without a mark were called inactive. The source made the active and inactive calls. The call rests on the fitted dose curve; in most records, active means well fitted curve in the direction sought with a large enough effect; inconclusive means small, poorly fitted or top-dose-only effect, or another doubt; inactive means no such curve, though single readings can be large; an effect the other way counts as inactive or inconclusive.
Columns and labels:
[1] = test system: Zika virus NS2B-NS3 protease; experiment: Primary screen GU AMC qHTS for Zika virus inhibitors (AID 1347154); further: nearly all actives have a fitted effect of over 70% in size; further: potency means the concentration at half of the fitted maximal effect
Summary of the method: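 Fluorogenic AMC-substrate cleavage by noncovalent NS2B-NS3 protease complex (25 nM, pH 8.0 Tris buffer with Tween 20) followed for 15 minutes at room temperature (~20% conversion). Percent inhibition from ex340/em450 signal change, fitted by 4-parameter Hill equation.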

[2] = test system: Zika virus NS2B-NS3 protease (unlinked complex); experiment: Primary screen GU Rhodamine qHTS for Zika virus inhibitors: Unlinked NS2B-NS3 protease assay (AID 1347159); further: nearly all actives have a fitted effect of over 60% in size
Summary of the method: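 Enzyme 25 nM in Tris-HCl pH 8.0 + 0.01% Tween 20; compounds up to 114 microM, 15 min RT dark; + Rhod110 substrate 1.5 microM; read t0 and 15 min; delta fluorescence → % inhibition → 4-parameter Hill fit.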

[3] = test system: Zika virus NS2B-NS3 protease (linked construct); experiment: Primary screen NINDS Rhodamine qHTS for Zika virus inhibitors (AID 1347160); details: outcome: dose series up to 57.1 µM unless noted; further: nearly all actives have a fitted effect of over 55% in size
Summary of the method: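 Enzyme (25 nM, linked NS2B-NS3) was preincubated 15 min with compound in 10 mM Tris-HCl pH 8.0, 0.01% Tween 20. Rhodamine110 substrate (1.5 microM) was then added and fluorescence read at start and after 15 min.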

[4] = qHTS to identify inhibitors of the type 1 interferon - major histocompatibility complex class I in skeletal muscle: primary screen against the NCATS Pharmaceutical Collection (AID 1347407);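 further: luminescence of HiBiT knocked into endogenous HLA-B as interferon-induced MHC class I level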
Summary of the method: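 Immortalized human myoblasts (C25cl48) with HiBiT knocked into endogenous HLA-B*08:01 were stimulated with 4 ng/ml IFN-beta and treated with compounds (8-point, 1:5, top 46 uM final) for 24 h at 37 C; HiBiT lytic luminescence read.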

## Nc1nc(F)nc2c1ncn2[C@@H]1O[C@H](CO)[C@@H](O)[C@@H]1O
[1]
  Potency: inactive
[2]
  Potency: inactive
[3]
  outcome: inactive

## CCCCCCNC(=O)n1cc(F)c(=O)[nH]c1=O
[1]
  Potency: inactive

## CCn1cc(C(=O)O)c(=O)c2cc(F)c(N3CCN(C)CC3)cc21
[1]
  Potency: inactive

## Cc1ncc([N+](=O)[O-])n1CCO
[1]
  Potency: inactive

## S=P(N1CC1)(N1CC1)N1CC1
[1]
  Potency: inactive

## CNCC[C@H](Oc1cccc2ccccc12)c1cccs1
[1]
  Potency: inactive

## O=C(O)CCn1c2c(c3ccccc31)C[C@H](NS(=O)(=O)c1ccc(F)cc1)CC2
[1]
  Potency: inactive
[3]
  outcome: inactive

## CN(CCOc1ccc(CC2SC(=O)NC2=O)cc1)c1ccccn1 (stereo not drawn)
[1]
  Potency: inactive

## Cc1onc(-c2ccccc2Cl)c1C(=O)N[C@@H]1C(=O)N2[C@@H]1SC(C)(C)[C@@H]2C(=O)O
[1]
  Potency: inactive
[2]
  Potency: inactive
[3]
  outcome: inactive
[4]
  Potency: inactive

## C1CCC(C(CC2CCCCN2)C2CCCCC2)CC1 (stereo not drawn)
[1]
  Potency: inactive

## CCCCc1oc2ccc(NS(C)(=O)=O)cc2c1C(=O)c1ccc(OCCCN(CCCC)CCCC)cc1
[1]
  Potency: inactive
[2]
  Potency: inactive
[3]
  outcome: inactive; activator

## O=c1oc2c(O)c(O)cc3c(=O)oc4c(O)c(O)cc1c4c23
[1]
  Potency: 496 nM (active) and 1.92 µM (active)

## Cc1oc(=O)oc1CN1CCN(c2cc3c(cc2F)c(=O)c(C(=O)O)c2n3C(C)S2)CC1 (stereo not drawn)
[1]
  Potency: inactive

## Cc1ccnc2c1NC(=O)c1cccnc1N2C1CC1
[1]
  Potency: inactive
[4]
  Potency: inactive

## CCc1c2c(nc3ccc(OC(=O)N4CCC(N5CCCCC5)CC4)cc13)-c1cc3c(c(=O)n1C2)COC(=O)[C@]3(O)CC
[1]
  Potency: 5.73 µM (active)

## Cc1cccc(Nc2ccncc2S(=O)(=O)NC(=O)NC(C)C)c1
[1]
  Potency: inactive

## COc1cccc(N(C)C(=S)Oc2ccc3c(c2)CCCC3)n1
[1]
  Potency: inactive

## O=C(O)c1cc(=O)[nH]c(=O)[nH]1
[1]
  Potency: inactive

## CC[C@H](C)C(=O)O[C@H]1C[C@@H](C)C=C2C=C[C@H](C)[C@H](CC[C@@H]3C[C@@H](O)CC(=O)O3)[C@H]21
[1]
  Potency: inactive
[2]
  Potency: inactive
[3]
  outcome: inactive [at 33.1 µM]

## CN1CCN(c2c(F)cc3c(=O)c(C(=O)O)cn4c3c2OCN4C)CC1
[1]
  Potency: inactive

## Cc1nnc(C(=O)NC(C)(C)c2nc(C(=O)NCc3ccc(F)cc3)c(O)c(=O)n2C)o1
[1]
  Potency: inactive
[2]
  Potency: inactive
[3]
  outcome: inactive
[4]
  Potency: inactive

## CC1=NN(c2ccccc2)C(=O)C1
[1]
  Potency: inactive
[3]
  outcome: inactive
[4]
  Potency: inactive

## C#CCN[C@@H]1CCc2ccccc21
[1]
  Potency: inactive

## Cc1noc(NS(=O)(=O)c2ccc(N)cc2)c1C
[1]
  Potency: inactive

## CN(C)CCc1c[nH]c2ccc(C[C@H]3COC(=O)N3)cc12
[1]
  Potency: inactive
[2]
  Potency: inactive
[3]
  outcome: inactive
[4]
  Potency: inactive

## CC1(C)[C@H](C(=O)O)N2C(=O)C[C@H]2S1(=O)=O
[1]
  Potency: inactive
[2]
  Potency: inactive
[3]
  outcome: inactive
[4]
  Potency: inactive

## N[C@@H](C(=O)N[C@@H]1C(=O)N2C(C(=O)O)=C(Cl)CS[C@H]12)c1ccccc1
[1]
  Potency: inactive

## CCCOc1ccc(C(=O)OCCN(CC)CC)cc1N
[1]
  Potency: inactive

## COc1cc2ncnc(Nc3cccc(Cl)c3)c2cc1OC
[1]
  Potency: inactive
[2]
  Potency: inactive
[3]
  outcome: inactive

## O=P(O)(O)C(O)(Cc1cccnc1)P(=O)(O)O
[1]
  Potency: inactive
[3]
  outcome: inactive [at 4.91 µM]

## CCCN[C@H]1CCc2nc(N)sc2C1
[1]
  Potency: inactive

## NCCCC(O)(P(=O)(O)O)P(=O)(O)O
[1]
  Potency: inactive

## Clc1ccccc1CN1CCc2sccc2C1
[1]
  Potency: inactive

## CCN[C@H]1C[C@H](C)S(=O)(=O)c2sc(S(N)(=O)=O)cc21
[1]
  Potency: inactive

## NNC(=O)c1ccncc1
[1]
  Potency: inactive

## CN(Cc1cc(Br)cc(Br)c1N)C1CCCCC1
[1]
  Potency: inactive

## CC[C@H](NC(C)C)[C@H](O)c1ccc(O)c2[nH]c(=O)ccc12
[1]
  Potency: inactive
[4]
  Potency: inactive

## CO[C@@H]1[C@@H](OC(N)=O)[C@@H](O)[C@H](Oc2ccc3c(O)c(NC(=O)c4ccc(O)c(CC=C(C)C)c4)c(=O)oc3c2C)OC1(C)C
[1]
  Potency: inactive
[4]
  Potency: inactive

## CC(C)Cn1cnc2c(N)nc3ccccc3c21
[1]
  Potency: inactive
[4]
  Potency: inactive

## COCCCOc1cc(C[C@@H](C[C@H](N)[C@@H](O)C[C@H](C(=O)NCC(C)(C)C(N)=O)C(C)C)C(C)C)ccc1OC
[1]
  Potency: inactive
[4]
  Potency: inactive

## CC(C)OC(=O)C(C(=O)OC(C)C)=C1SC=CS1
[1]
  Potency: inactive
[4]
  Potency: inactive

## NC(N)=NC(N)=NCCc1ccccc1
[1]
  Potency: inactive
[4]
  Potency: inactive

## CC(C)OC(=O)OCOP(=O)(CO[C@H](C)Cn1cnc2c(N)ncnc21)OCOC(=O)OC(C)C
[1]
  Potency: inactive
[4]
  Potency: inactive

## CCOC(=O)c1ccc(OC(=O)CCCCCN=C(N)N)cc1
[1]
  Potency: inactive
[4]
  Potency: inactive

## C[C@]12C=CC(=O)C=C1CC[C@@H]1[C@@H]2C(=O)C[C@@]2(C)[C@H]1CC[C@]2(O)C(=O)CO
[1]
  Potency: inactive
[4]
  Potency: inactive

## CN(C)CCc1c[nH]c2ccc(CS(=O)(=O)N3CCCC3)cc12
[1]
  Potency: inactive
[4]
  Potency: inactive

## COc1ccc2c(c1)c(CC(=O)OCC(=O)O)c(C)n2C(=O)c1ccc(Cl)cc1
[1]
  Potency: inactive
[4]
  Potency: inactive

## O=c1cc(O)c(Cl)c[nH]1
[1]
  Potency: inactive
[4]
  Potency: inactive

## COc1cc(NS(=O)(=O)c2ccc(N)cc2)nc(OC)n1
[1]
  Potency: inactive
[4]
  Potency: inactive

## CC(=O)[C@H]1CC[C@H]2[C@@H]3CC=C4C[C@@H](O)CC[C@]4(C)[C@H]3CC[C@]12C
[1]
  Potency: inactive
[4]
  Potency: inactive

## CC(=O)Oc1ccccc1C(=O)Nc1ncc([N+](=O)[O-])s1
[1]
  Potency: inactive
[4]
  Potency: inactive

## NC(=O)N1c2ccccc2CC(=O)c2ccccc21
[1]
  Potency: inactive
[4]
  Potency: inactive

## CC(C)(C)NC(=O)[C@H]1CC[C@H]2[C@@H]3CC[C@H]4NC(=O)C=C[C@]4(C)[C@H]3CC[C@]12C
[1]
  Potency: inactive
[4]
  Potency: inactive

## OC(Cn1cncn1)(Cn1cncn1)c1ccc(F)cc1F
[1]
  Potency: inactive
[4]
  Potency: inactive

## Nc1ccc(S(=O)(=O)Nc2ccccn2)cc1
[1]
  Potency: inactive
[4]
  Potency: inactive

## COc1cnc(NS(=O)(=O)c2ccc(N)cc2)nc1
[1]
  Potency: inactive
[4]
  Potency: inactive

## CCn1cc(C(=O)O)c(=O)c2cc(F)c(N3CCNCC3)nc21
[1]
  Potency: inactive
[4]
  Potency: inactive

From PubChem BioAssay (NCATS)
